# AmpC no deterg – AmpC beta-lactamase inhibition without detergent; hit rate 0.52% among 330,000; AmpC nitrocefin hydrolysis, absorbance 480 nm, 0.0001% Triton; Potency, µM (doses to about 57.1 µM), hits mostly inhibitors; P00811; also: nearly all actives have a fitted effect of over 20% in size
# Target sequence (P00811 whole entry, looked up): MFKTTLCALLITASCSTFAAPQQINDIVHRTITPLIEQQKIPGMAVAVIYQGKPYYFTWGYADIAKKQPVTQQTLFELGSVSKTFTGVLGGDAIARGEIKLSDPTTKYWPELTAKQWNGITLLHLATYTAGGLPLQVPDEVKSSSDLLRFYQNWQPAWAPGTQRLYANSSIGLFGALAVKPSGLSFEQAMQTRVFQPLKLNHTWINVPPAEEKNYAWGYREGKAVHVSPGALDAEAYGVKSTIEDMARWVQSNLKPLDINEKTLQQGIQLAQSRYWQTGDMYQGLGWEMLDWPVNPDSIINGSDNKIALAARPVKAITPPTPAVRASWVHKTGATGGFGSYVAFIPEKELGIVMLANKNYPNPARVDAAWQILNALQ
#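 20 mM phosphate pH 7.0 + 0.01% (detergent screen) or 0.0001% Triton X-100; 5.3 nM AmpC reagent; cpd preinc 15 min RT; nitrocefin (800 uM stock) to start; A480 q20 s × 4 min; Activity was normalised to no-enzyme and no-compound control wells.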
# AmpC inh detg – AmpC beta-lactamase inhibition with detergent present | P00811 | hit rate 0.041% among 370,000 | AmpC hydrolysis of nitrocefin, absorbance 480 nm, 0.01% Triton | Potency, µM (top dose mostly 114 µM), usual class: inhibitors; also: nearly all actives have a fitted effect of over 25% in size
#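 AmpC (5.3 nM in the dispensed reagent) in 20 mM phosphate pH 7.0 with 0.01% (detergent screen) or 0.0001% Triton X-100 was preincubated with compounds for 15 min at room temperature. Nitrocefin was then added from an 800 uM solution, and hydrolysis was followed at 480 nm.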
# AMA1 RON2 block – disrupts binding of P. falciparum AMA1 to RON2. AlphaScreen AMA1-biotinylated RON2 peptide binding. Potency, µM (top dose mostly 58.2 µM), most hits filed as inhibitors. hit rate 0.2% among 360,000. AID 720542; also: nearly all actives have a fitted effect of over 45% in size
#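 AMA1 (3D7) with his tag at 25 nM final met compounds first, then biotinylated RON2 peptide at 25 nM; detection used donor plus acceptor beads, 10 µg/mL apiece, read by AlphaScreen after 30 min at room temperature.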
# Pf growth 96h – P. falciparum growth inhibition at 96 hour, primary screen for plastid delayed-death inhibitors; P. falciparum luciferase reporter growth, 96 h; Potency, µM (series often up to 28.7 µM), usual class: inhibitors; hit rate 6.9% among 320,000
#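 Plates of compound plus infected erythrocytes (2% hematocrit, 0.05% parasitemia final) incubate 96 hours, 37 C, 5% CO2. Detection reagent added; reduced luminescence from the parasites' luciferase reporter flags inhibition.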
# Pf growth 48h – P. falciparum growth inhibition at 48 hours (one generation) | P. falciparum luciferase growth in erythrocytes, 48 h | Potency, µM (titrated, usually from 28.7 µM), hits mostly inhibitors | hit rate 5.9% among 310,000 | AID 504832
#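 Growth was read as firefly luciferase luminescence after a 48 h, 37 C, 5% CO2 exposure of compounds to reporter-bearing P. falciparum cultures (0.1% parasitemia, 2% hematocrit final) in Albumax-supplemented RPMI 1640.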
# HCV inhibitor – inhibitors of hepatitis C virus infection; Huh7.5.1 HCVcc-Cre infection, luciferase reporter, 44 h; Potency, µM (doses to about 41.8 µM), most hits filed as inhibitors; hit rate 3.4% among 340,000; AID 651820
#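 1,000 cells/well; 4 h culture; + compound; + HCVcc-Cre (~0.5 moi); 44 h; luciferase substrate, RT 15 min; read 15 sec.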
# A number is an active result; – = inactive; ? = inconclusive; · = no result given; ! = not confirmed by another sample; [ ] = remark or other dose. This is a sample that favours compounds with a hit; in the whole collection about 11% have one here. Calls follow the shape of the dose curve; as a rule, active = well fitted curve in the direction sought with a large enough effect; inconclusive = small, poorly fitted or top-dose-only effect, or another doubt; inactive = no such curve, though single readings can be large; an effect the other way counts as inactive or inconclusive.
SMILES,AmpC no deterg,AmpC inh detg,AMA1 RON2 block,Pf growth 96h,Pf growth 48h,HCV inhibitor
Cc1ccc(N(CC(=O)NCc2ccncc2)S(C)(=O)=O)cc1Cl,–,–,–,·,–,–
CCN(CC)CCCNc1nc(-c2ccccc2)nc2ccccc12,–,?,–,?,?,10µM
COc1ccc(C[C@@H]2CN3C(=NC[C@@H]3Cc3ccc(O)cc3)N2C[C@H](C)NC(=O)CCC2CCCCC2)cc1,–,–,–,0.738µM,1.17µM,–
COc1cc(-c2cc(C(=O)Nc3cccc(C(C)=O)c3)c3ccccc3n2)cc(OC)c1OC,–,–,–,–,?,?
O=C(CNC(=O)c1ccccc1)OCc1cc(=O)n2nc(C3CC3)sc2n1,·,–,·,·,·,·
O=C(NCC1CCN(Cc2ccc(F)cc2)CC1)c1cc2ccc3cccnc3c2[nH]1,·,–,·,·,·,·
COc1ccc(CNS(=O)(=O)c2cnc(N)nc2)c(OC)c1,·,–,·,·,·,·
COc1ccc(S(=O)(=O)NCc2ccc3c(c2)OCO3)cc1OC,–,–,–,1.17µM,–,–
CCSc1nc2n(n1)C(c1ccc(CC)cc1)C(C(=O)Nc1ccccc1OC)=C(C)N2 (centres undefined),·,–,·,·,·,·
Cc1ccc(S(=O)(=O)N(CCc2ccccc2)CC(=O)Nc2ccc(Br)cc2)cc1,·,–,·,·,·,·
O=C(Nc1ccc(S(=O)(=O)N2CCOCC2)cc1)C1CC1,–,–,–,4.65µM,–,–
OCC[n+]1c2ccccc2nc2ccc(N3CCOCC3)cc21,–,–,?,0.262µM,0.329µM,–
CCc1ccc(NC(=O)CC2C(=O)N(c3ccccc3)C(=O)N2C(C)C)cc1 (centres undefined),·,–,·,·,·,·
Cc1cc(C(=O)COC(=O)c2ccc(N)c([N+](=O)[O-])c2)c(C)n1Cc1ccc2c(c1)OCO2,–,–,–,–,–,13µM
O=C(CN1C(=O)NC2(CCCCCC2)C1=O)NC1CCCCCCC1,–,–,–,–,–,–
O=C(Nc1cccc(S(=O)(=O)NC2=NCCCCC2)c1)c1cc(-c2ccncc2)nc2ccccc12,–,–,–,12µM,?,?
CNC(=O)C1CCC(Cn2c(=O)c3sccc3n(CC(=O)Nc3ccc(C)c(C)c3)c2=O)CC1 (centres undefined),·,–,·,·,·,·
Cc1cc(NC(=O)CCN2C(=O)/C(=C\c3ccccc3Cl)SC2=S)no1,–,–,–,0.033µM,–,–
CCOc1ccc(Cn2c(=O)sc3ccccc32)cc1OC,–,–,–,?,–,10µM
O=[N+]([O-])c1cccc(/C=N/n2cnnc2)c1O,–,–,–,–,–,–
COc1cc(C)c(Br)cc1S(=O)(=O)NCCN1CCOCC1,–[2.29 µM],?,–,–,–[5.75 µM],–
CCOC(=O)N1CCN(C(=O)CCc2c(C)nc3c(c(C)nn3-c3ccc(C)c(C)c3)c2C)CC1,–,–,–,·,13µM,?
Cc1cccc(N2CCN(S(=O)(=O)c3ccc4c(c3)n(C)c(=O)c(=O)n4C)CC2C)c1 (centres undefined),–,–,–,·,–,–
Cc1nc(N2CCOCC2)c2c(C)c(C(=O)Nc3ccc(F)cc3F)sc2n1,–,–,–,?,–,–
CCCN1CC(=O)N2C(c3cccc(OC)c3OC)c3[nH]c4ccccc4c3C[C@H]2C1=O (some centres undefined),–,–,–,4.1µM,9.3µM,–
SMILES,AmpC no deterg,AmpC inh detg,AMA1 RON2 block,Pf growth 96h,Pf growth 48h,HCV inhibitor
Cc1ccccc1CNC(=O)C1CCN(c2nnc(-n3c(C)ccc3C)s2)CC1,·,–,·,·,·,·
CSc1ccccc1NC(=O)CSCc1nc2sc(C)c(C)c2c(=O)[nH]1,–,?,–,–,–,–
COc1ccccc1CNC(=O)CN1C(=O)NC(c2ccccc2)(c2ccc(C)c(C)c2)C1=O (centres undefined),–,?,–,9.3µM,9.3µM,–
CCN1C(=O)[C@H]2[C@@H](c3ccc(-c4ccccc4)cc3)N[C@@](Cc3ccccc3)(C(=O)OC)[C@H]2C1=O,–,–,–,?,10µM,–
COc1ccc(CCN2C(=O)c3cccc4c(C(=O)N5CCCCC5)ccc(c34)C2=O)cc1OC,–,?,–,8.3µM,?,–
CC12CCC(c3nnc(SCC(=O)Nc4cccc5ccccc45)nc31)C2(C)C (centres undefined),–,–,–,?,–,–
Cc1cc(-c2ccccc2)nc2cc(C(=O)Nc3ccc(Cl)c(Cl)c3)nn12,·,–,·,·,·,·
O=C(Cc1cccs1)Nc1nc(-c2ccc(F)cc2F)cs1,–,–,–,?,·,11.2µM
N/C(Cc1cccc2ccccc12)=N\OC(=O)c1cccs1,–,–,–,–,13.1µM,–
CCc1ccc(-c2nn(-c3cc(Cl)ccc3[N+](=O)[O-])c(=O)c3ccccc23)cc1,–,–,–,9.3µM,?,–
COc1ccc(OCC(=O)O/N=C(\N)c2ccc(OC)c(OC)c2)cc1,–,–,–,?,–,?
O=C(CCCN1C(=O)/C(=C/c2ccccc2Cl)SC1=S)NNC(=O)c1cccnc1,–,–,–,?,9.3µM,–
CCc1nn2cc(C(=O)c3cc(C)ccc3O)cnc2c1-c1ccc(F)cc1,–,–,?,–,2.6µM,?
CCCCCn1c(=O)[nH]c2cc(C(=O)NCCCN3CCCCC3)ccc2c1=O,–,–,–,·,9.3µM,10µM
CCCCNc1nc(Oc2ccc(=O)n(-c3ccccc3)n2)nc(N(CC)CC)n1,·,–,·,·,·,·
CCCN(CCC)CCN1C(=O)C2C(C(=O)Nc3cccc(SC)c3)C3C=CC2(O3)C1C(=O)NC1CCCCC1 (centres undefined),–,–,–,–,3.7µM,–
CC(=O)Nc1cc(NC(C)=O)cc(-c2nc3ccccc3[nH]2)c1,–,–,–,10µM,–,–
Cc1ccc(NC(=O)CN(C)S(=O)(=O)c2cccc3nsnc23)c(C)c1,·,–,·,·,·,·
c1ccc(-c2nc(NCCCn3ccnc3)c3ccccc3n2)cc1,–,–,–,8.3µM,3.7µM,?
CC(C)CC(=O)/C=C/n1c(=S)oc2ccccc21,–,?,–,?,?,14µM
O=C(Nc1ccc2nc(SCC(=O)N3CCOCC3)sc2c1)c1cccc(Cl)c1,·,–,·,·,·,·
